Results on 31 compounds are retold here after ChEMBL document CHEMBL4513216, “Probing the Open Global Health Chemical Diversity Library for Multistage-Active Starting Points for Next-Generation Antimalarials” (ACS Infect Dis, 2020).

Among all 69,000 compounds or so, about 8,600 (12%) showed an effect of 50% or more. Shown is part of a subset that was picked to be rich in strong results.

The assay concerns Plasmodium berghei. The experiment in a line: Screen against P. berghei liver stage (PbLuc), transformed with Luciferase, at 10uM. The following applies: tested at 10 uM. It is filed as functional, HepG2.
Regarding `CNC(=O)[C@H]1C[C@H]2OCC[C@H]2N(CC2CC2)C1`, the INHIBITION came to 10.5%.

Regarding `COCCOc1ccc(NC(=O)C2CC(=O)N(C3CC3)C2)cn1` (stereo unspecified), the INHIBITION is given as 4.71%.

`CC(NC(=O)NCCCn1cccn1)c1ccc2c(c1)OCCCO2` (stereo unspecified): the INHIBITION was -6.7%.

For `Cc1cc(C2CCC2)nc(NCC(C)(C)N2CCCC2)n1`, the INHIBITION is recorded as 57.2%.

For `CN(Cc1ccc(-n2cccn2)cc1)C(=O)CCC(F)(F)F`, the INHIBITION amounted to 35.1%.

Consider `CS(=O)(=O)N1CCc2c(cccc2NC(=O)Nc2ccccn2)C1`, for which the INHIBITION is 19.2%.

Turning to `Cc1ccc(C)c(CSc2nnc(C(N)C(C)C)o2)c1` (stereo unspecified), the INHIBITION came to 21.8%.

Take `Cc1nn(C)cc1CN1CCc2c(nc(-c3ccccn3)[nH]c2=O)C1`: the INHIBITION worked out at 38.8%.

On to `O=C1CC2(CCCC2)CC(=O)N1Cc1nccs1`, for which the INHIBITION was determined as 28.4%.

In the case of `Cc1nc(C)n(C2CCCN(C(=O)CCc3cscn3)C2)n1` (stereo unspecified), the INHIBITION was determined as 37.9%.

As for `CC1CCCN(C(=O)c2ccn(COc3ccccc3)n2)C1` (stereo unspecified), the INHIBITION turned out to be 27.5%.

Turning to `CN(C)CC(=O)N1CCc2sc(C(=O)NCC3CC3)cc21`, the INHIBITION was -17.1%.

Regarding `CCCn1nc2c(cc1=O)CN(CC(=O)N(C)c1nccs1)CC2`, the INHIBITION is 9.56%.

Regarding `CCc1nccn1C1CCCN(C(=O)c2ccc3c(c2)OCCO3)C1` (stereo unspecified), the INHIBITION turned out to be 52.5%.

With `Cn1nccc1NC(=O)c1cccc(CN2C[C@H]3CC[C@@H](C2)N3)c1`, the INHIBITION is reported as 6.09%.

For `NC(=O)CCC1CCCN(c2ccnc3cc(F)ccc23)C1` (stereo unspecified), the INHIBITION worked out at 79.3%.

Regarding `CN1CCN(C(=O)c2ccc3c(c2)nc(N2CCOCC2)n3C)CC1=O`, the INHIBITION is reported as -18.9%.

Turning to `Cc1cc(C(=O)N2CCCC(c3nc(C)no3)C2)on1` (stereo unspecified), the INHIBITION is given as 20%.

As for `CCCN(Cc1cnc2ccccc2n1)Cc1ccccc1OC`, the INHIBITION is 61.9%.

For `CCN1CCOCC2(CCCN(c3nncs3)C2)C1` (stereo unspecified), the INHIBITION is reported as 52.3%.

Take `CN(CC1CCN(CCO)CC1)CC(O)c1ccc(F)cc1` (stereo unspecified): the INHIBITION is listed as 34.1%.

As for `Cc1c(C)n(CC(O)CN2CCOCC2)c2c(Cl)cccc12` (stereo unspecified), the INHIBITION was 56.5%.

Turning to `c1csc(CN2CCc3nnc(COc4cncnc4)n3CC2)c1`, the INHIBITION stood at 20.5%.

With `CCc1cnc(CCNC(=O)N2CCCC(c3ncc[nH]3)C2)s1` (stereo unspecified), the INHIBITION is given as 52.6%.

For the compound `O=C1CN(S(=O)(=O)c2ccc(F)cc2)CC(O)CN1CC1CC1` (stereo unspecified), the INHIBITION is recorded as 4.07%.

Consider `COc1ccc(NC(C)=O)cc1S(=O)(=O)Nc1ccon1`, for which the INHIBITION is 35.7%.

Consider `COCCc1ncc(CN2CCC3(CCCN(CC4CC4)C3)C2)cn1` (stereo unspecified), for which the INHIBITION was determined as 46.6%.

On to `Cc1nc(C2CCCN(C(=O)c3scnc3C)C2)no1` (stereo unspecified), for which the INHIBITION is recorded as 18.1%.

On to `COC(=O)C(CNC(=O)Nc1cn[nH]c1)Cc1cccc(C)c1` (stereo unspecified), for which the INHIBITION is given as 11.9%.

`Cn1nccc1NC(=O)CN1CCc2sccc2C1`: the INHIBITION amounted to 18.6%.

As to `CC(C)CNc1nc2c(cc1C(=O)NCC1CC1)CCNCC2`, the INHIBITION was 94.5%.
